Spn DPM-DC inh – S. pneumoniae DPM-DC inhibitors, primary screen, biochemical, PK/LDH-coupled NADH fluorescence | calls only at 10 µM | AID 556, 2006 | diphosphomevalonate decarboxylase (Streptococcus pneumoniae D39) | purified DPM-DC | hit rate 0.49% among 65,000;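 active = the 320 compounds with the highest percent inhibition in the single-dose primary screen, excluding strongly autofluorescent ones, cut at about 32% in these data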;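 note: kinetic rate of NADH fluorescence loss reporting ADP formed by the decarboxylase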
PMK inhibit – S. pneumoniae PMK inhibitors, primary screen, biochemical, mevalonate pathway, pilot trial included; purified PMK, PK/LDH-coupled NADH absorbance 340 nm; inhibition, % at 10 µM; hit rate 0.49% among 65,000;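 active = top-ranked compounds by inhibition in the single 10 µM screen, taking a fixed number of the strongest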
Fluor 339 460 – intrinsic fluorescence of library compounds, ex339/em460 – biochemical, MLSMR library, data from DPM-DC assay, artefact control, profiling panel; hit rate 5.5% among 65,000; fluorescence fold increase at 10 µM; compound autofluorescence, ex339/em460 nm, NADH buffer; stronger effect = higher value; 1 = no-compound wells, NADH background; AID 709, 2007;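 active = at 10 µM, mean starting fluorescence two-fold or more over control wells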;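 note: signal is the first read of a kinetic run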
NADH coupling – inhibitors of PK/LDH coupling enzymes, profiling panel, artefact control, biochemical, MLSMR library; IC50, µM (doses to about 10 µM); hit rate 0.02% among 65,000; AID 774, 2007; coupled PK/LDH NADH assays, four targets;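 active = single-dose screening hits from any of four coupled enzyme assays that gave an IC50 when retested across doses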;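 note: the DPM-DC format reads NADH fluorescence rather than 340 nm absorbance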
A340 absorber – compound light absorbance at 340 nm, profiling panel, artefact control, biochemical, MLSMR library, data from PS, PMK, MK assays | compound absorbance at 340 nm, fold over control | fold change at 10 µM | 65,000 tested, under 10 active;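 active = at 10 µM dose, initial 340 nm absorbance at least 2 fold that of control wells; inactive = change under 2 fold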;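 note: initial absorbance extrapolated from kinetic A340 decline of NADH oxidation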
Spn MK inh – S. pneumoniae MK inhibitors, primary screen, biochemical, PK/LDH-coupled NADH absorbance; inhibition, % at 10 µM; purified MK, PK/LDH-coupled NADH absorbance 340 nm; mevalonate kinase [Streptococcus pneumoniae D39]; hit rate 0.48% among 65,000;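 active = ranked among the strongest by inhibition in the single 10 µM screen, a fixed top-ranked set picked for dose follow-up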
Each line names hits and unclear results; the compound was inactive in the other large screens. Sampled rows, rich in hits. Any-hit rate of the full collection: about 6.8%.

COCCNC(=O)c1ccc2c(c1)nc(C)n2-c1cc(OC)c(OC)c(OC)c1	none
Cc1c2c(n3c(nc4ccccc43)c1C#N)N(Cc1ccccn1)CC2	Fluor 339 460 4.94 (not shown: Spn DPM-DC inh)
COc1ccc(OC)c2c(C)cc(NCCN3CCOCC3)nc12	Fluor 339 460 2.1 (not shown: Spn DPM-DC inh)
COc1ccc(S(=O)(=O)n2nc(OC(=O)c3c(-c4ccccc4Cl)noc3C)cc2N)cc1	none
S=c1[nH]nc(-c2ccncc2)n1Cc1ccccc1	none
CC(NC(=O)c1cccc(N2CCCC2=O)c1)c1ccc2c(c1)OCCO2 (stereo not drawn)	Spn DPM-DC inh active
O=C(CC1Oc2ccc(Cl)cc2NC1=O)NC1CCCCCC1 (stereo not drawn)	none
Cc1cc(NC(=O)c2cccc(S(=O)(=O)N3CCOCC3)c2)c2ccccc2n1	none
O=C(CCc1nc(-c2ccccc2F)no1)NCCN1CCc2ccccc2C1	Spn DPM-DC inh active
Nc1nc2c(s1)CCc1c-2cnn1-c1ccccc1	Spn DPM-DC inh active, NADH coupling 21µM
Cc1ccccc1-n1nnnc1SCc1ncc(-c2ccccc2)o1	none
COc1ccc2nc(SCC(=O)N3CCCCCC3)c(C#N)cc2c1	none
COc1ccc(-c2c(C)oc3c(CN4CCN(C)CC4)c(O)ccc3c2=O)cc1	Fluor 339 460 2.2 (not shown: Spn DPM-DC inh)
c1ccc(CCNc2ncnc3nc[nH]c23)cc1	none
COC(=O)CC(=O)CSc1nc2c(cc1C#N)CCCCC2	Fluor 339 460 3.9 (not shown: Spn DPM-DC inh)
COc1nc2cc(C)ccc2cc1-c1noc(-c2cccnc2)n1	none
CN(CCC(=O)Nc1ccc2c(c1)OCO2)Cc1ccccc1	Spn MK inh 45
Cc1ccc(S(=O)(=O)N2CCOCC2)cc1C(=O)N1CCOCC1	none
COc1ccccc1-c1nc(C#N)c(NCc2ccc(F)cc2)o1	Fluor 339 460 3.91 (not shown: Spn DPM-DC inh)
O=C(NCc1ccco1)c1ccccc1NS(=O)(=O)c1ccc2c(c1)OCCO2	Spn DPM-DC inh active, Fluor 339 460 2.9
COCCCn1c(=N)c(C(=O)NCc2ccc3c(c2)OCO3)cc2c(=O)n3cccc(C)c3nc21	none
COc1ccc2cc(C(=O)NCc3ccco3)c(=Nc3ccc(C(=O)O)cc3)oc2c1	none
c1coc(-c2nnc(-c3ccc4c(c3)OCO4)o2)c1	Fluor 339 460 2.2 (not shown: Spn DPM-DC inh)
Cc1ccc2cc(CCNC(=O)C(C)(C)C)c(=O)[nH]c2c1	none
COC(=O)Nc1c(C(=O)OC)cc(OC)c(OC)c1OC	none
O=S(=O)(NC1CCCCC1)c1ccc(Cl)s1	none
COc1ccc(-c2cc(C(F)(F)F)nc(N3CCOCC3)n2)cc1OC	none
OC1CN=C2CCCc3c2n(c2ccc(Cl)cc32)C1 (stereo not drawn)	Fluor 339 460 3.83 (not shown: Spn DPM-DC inh)
Cc1nc2ccc(C(=O)O)cc2c2c1CC(C)S2 (stereo not drawn)	Fluor 339 460 3 (not shown: Spn DPM-DC inh)
CSCC[C@@H](C(=O)O)N1Cc2ccccc2C1=O	none
CCCN1CCN(C(c2cc3cc4c(cc3[nH]c2=O)OCO4)c2nnnn2C(C)(C)C)CC1 (stereo not drawn)	Fluor 339 460 3.9 (not shown: Spn DPM-DC inh)
CN(C)c1ccc(/C(=N\O)c2ccccc2)cc1	none
COC(=O)c1nnn(-c2nonc2N)c1-c1cccs1	none
CN1CCN(Cc2c(O)ccc3c(-c4ccccc4)cc(=O)oc23)CC1	none
COCCn1nnnc1C(c1cc2cc(OC)ccc2[nH]c1=O)N1CCC(Cc2ccccc2)CC1 (stereo not drawn)	Fluor 339 460 2.1
COc1cc(NC(=O)CN2c3cccc4cccc(c34)S2(=O)=O)cc(OC)c1OC	Fluor 339 460 2.56
N#Cc1c2c(c(NCCN3CCOCC3)n3c1nc1ccccc13)CCCC2	none
COc1cc2c(cc1NCc1ccccn1)oc1ccccc12	Fluor 339 460 2.4 (not shown: Spn DPM-DC inh)
Cc1ccc(S(=O)(=O)Nc2nc3ccccc3nc2NCc2ccco2)cc1	none

Source: PubChem BioAssay (SRMLSC)
